Data on eight compounds can be found in PubChem BioAssay (NCI).

What all share (test): NCI-60 one-dose screen, 48 h (100 = growth as untreated, 0 = no growth, -100 = all killed)
Holding throughout (conditions): 10 µM unless noted

The test system of assay [1] is SR leukemia.
For assay [2], the system named is RPMI-8226 leukemia.
Assay [3] relates to OVCAR-8 ovarian.
Assay [4] concerns OVCAR-5 ovarian.
Assay [5] deals with OVCAR-4 ovarian.
Assay [6] has as its system SK-OV-3 ovarian.
For assay [7], the system named is IGROV1 ovarian.
Assay [8] concerns OVCAR-3 ovarian.
Assay [9] relates to HS 578T breast.
Assay [10] has as its system NCI/ADR-RES ovarian.
The subject of assay [11] is T-47D breast.
Assay [12] concerns BT-549 breast.
Assay [13] has as its system MDA-MB-435 melanoma.
Assay [14] concerns SW-620 colon.
The test system of assay [15] is MCF7 breast.
For assay [16], the system named is HCT-116 colon.
In assay [17] the test system is HCC-2998 colon.
Assay [18] concerns KM12 colon.

This is part of a sample that, as a whole, favours compounds with a hit. Of some 83,000 tested, about 20% had one in any assay.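 The test compound was applied at a single concentration to cells in 96-well plates for 48 hours, and percent growth was recorded.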 Values without a mark were called inactive. Calls of active or inactive are those of the source. The calls were made as follows: active = growth percent below 10; inactive = the rest.

Consider `CC(O)Cc1c[nH]c(=O)[nH]c1=O` (centres undefined), for which the growth was 93.8% in assay [1]; 117% in [2]; 92% in [3]; 109% in assay [4]; 115% in [5]; 29.3% in assay [6]. In addition, the growth in assay [7] is 116%; in assay [8] it was 99%; in assay [9], 103%; in [10], 104%; in assay [11], -19.1% (active); in assay [12] it was 105%. The growth is 103% in [13]; 94.9% in [14]; 88.9% in assay [15]; 97.2% in assay [16]; 119% in assay [17]; 95.6% in assay [18].
Consider `COc1ccc(-c2cc(-c3cccnc3)nc3sc4c(N)c(C(C)=O)c(-c5ccccc5)nc4c23)cc1OC`, for which the growth was 75.4% in assay [1]; 53.7% in [2]; 84.9% in assay [3]; 89.5% in [4]; 90.7% in [5]; 110% in assay [6]. For the same compound, the growth in assay [7] was 98.5%; in assay [8], 82.4%; in assay [9], 45.6%; in [10], 79%; in [11] it was 59.4%; in [12], 34.9%. Besides, the growth in assay [13] was 45.7%; in [14], 109%; in [15], 65.3%; in assay [16], 67.6%; in [17], 80.1%; in [18], 76.2%.
Consider `O=C(NC1CCC(Br)CC1)C1CCCC(S(=O)(=O)NC2CCCCC2)C1` (centres undefined), for which the growth is 21.1% [25 µM] in assay [1]; 2.82% [25 µM] (active) in assay [2]; 7.56% [25 µM] (active) in [3]; 39.2% [25 µM] in assay [4]; 4.59% [25 µM] (active) in assay [5]; 1.87% [25 µM] (active) in assay [6]. Further, the growth was 27.4% [25 µM] in [7]; 14.3% [25 µM] in assay [8]; 46.1% [25 µM] in [9]; 3.69% [25 µM] (active) in [10]; -9.71% [25 µM] (active) in assay [11]; 21.6% [25 µM] in assay [12]. Also, the growth in [13] was 14.4% [25 µM]; in assay [14], 31.2% [25 µM]; in assay [15], 6.38% [25 µM] (active); in assay [16] it was 17% [25 µM]; in assay [17], 24.6% [25 µM]; in assay [18], 16.9% [25 µM].
On to `COc1ccccc1/C=C/C(=O)Nc1ccc(F)cc1`, for which the growth in assay [1] was 95%; in [2] it was 85.4%; in [3] it was 100%; in assay [4], 108%; in [5], 86.8%; in assay [6], 81.5%. The growth in assay [7] was 83.2%; in assay [8], 104%; in assay [9], 104%; in assay [10], 101%; in assay [11], 75.4%; in assay [12], 108%. Further, the growth in assay [13] is 94%; in assay [14], 103%; in assay [15] it was 64.4%; in assay [16], 88.1%; in [17], 111%; in [18], 91.3%.
Take `O=C(CSc1nnnn1-c1ccccc1)Nc1ccc(Oc2ccccc2)cc1`: the growth in assay [1] is 7.48% (active); in assay [2] it was 117%; in [3], 97.3%; in assay [4], 92.2%; in assay [5], 101%; in [6], 102%. Also, the growth in [7] was 61.9%; in assay [8], 100%; in [9], 99.2%; in assay [10] it was 96.7%; in assay [11], 90.9%; in assay [12], 112%. Moreover, the growth in assay [13] was 106%; in assay [14], 98.9%; in assay [15], 102%; in assay [16] it was 104%; in assay [17], 100%; in assay [18], 99.4%.
On to `Cc1oc(-c2ccc(Cl)cc2)nc1C1=NN(C(=O)c2ccncc2)C(c2ccccc2)C1` (centres undefined), for which the growth is 101% in assay [1]; 80.3% in [2]; 95.4% in assay [3]; 105% in assay [4]; 85.4% in [5]; 91.9% in assay [6]. Besides, the growth in [7] was 71.3%; in assay [8], 92.4%; in assay [9], 87.4%; in assay [10], 94%; in assay [11] it was 97%; in assay [12], 89.7%. In addition, the growth was 95.9% in assay [13]; 95.2% in assay [14]; 94% in assay [15]; 93.8% in [16]; 102% in assay [17]; 90.6% in assay [18].
Consider `CC(C)CCC[C@@H](C)[C@H]1CC[C@H]2[C@@H]3CC=C4c5sc(Nc6cc(C(F)(F)F)cc(C(F)(F)F)c6)nc5CC[C@]4(C)[C@H]3CC[C@]12C`, for which the growth in assay [1] is 106%; in assay [2], 106%; in [3] it was 89.2%; in assay [4] it was 106%; in assay [5], 100%; in assay [6], 89.2%. The growth in assay [7] was 97.7%; in assay [8] it was 102%; in assay [9] it was 102%; in assay [10], 102%; in assay [11] it was 95.7%; in [12], 98.9%. Further, the growth in [13] was 104%; in [14], 100%; in assay [15], 107%; in assay [16], 99.3%; in assay [17] it was 101%; in assay [18] it was 102%.
Take `Oc1ccc(-c2nc3ccc4[nH]ncc4c3c3c2CCCC3)c(F)c1`: the growth was -1.33% (active) in [1]; 33.2% in assay [2]; 38% in assay [3]; 59.7% in [4]; 51.3% in [5]; -6.45% (active) in assay [6]. Besides, the growth in assay [7] is 22.9%; in [8], 46.6%; in [9], 14.8%; in [10] it was 52%; in [11], 33%; in assay [12], 13.9%. Moreover, the growth is -23.3% (active) in assay [13]; 8.41% (active) in assay [14]; 26.8% in assay [15]; 4.73% (active) in assay [16]; 41.4% in assay [17]; 20% in assay [18].
